The results in this text go back to PubChem BioAssay (NCATS).

Test [1] addresses Cytochrome P450 3A4 (Homo sapiens) (UniProt P08684). Put plainly: qHTS Assay for Inhibitors and Substrates of Cytochrome P450 3A4 (AID 884). For activity change, negative = inhibition: series mostly up to about 57 µM; % is set by controls: 0 for no effect and ±100 for the full control effect. Note: nearly all actives have a fitted effect of over 50% in size. Note: potency is the fitted concentration of half-maximal effect. Summed up:
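20 nM human CYP3A4 with 25 uM Luciferin-PPXE (at KM) in 200 mM KPO4, preincubated 10 min with compound; NADPH regeneration started a 60 min RT reaction. Luciferin detected by luminescence, normalized to 57 uM ketoconazole as full inhibition.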
For orientation: In qHTS, concentration-response curves come from the screen itself.

Test [2] shares this target. The test is described as follows: qHTS Assay for Activators of Cytochrome P450 3A4 (AID 885). Note: nearly all actives have a fitted effect of over 65% in size. Note: potency is the fitted concentration of half-maximal effect. The procedure, abridged: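 Signal was normalized against complete inhibition by 57 uM ketoconazole. The reaction used 20nM CYP3A4 with 25uM Luciferin-PPXE, 10-min compound preincubation and a 60-min NADPH-supported step at RT.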
Test [3] addresses Cytochrome P450 2D6 (Homo sapiens) (UniProt P10635). Put plainly: qHTS Assay for Inhibitors and Substrates of Cytochrome P450 2D6 (AID 891).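 For activity change, negative = inhibition: luciferin methyl ether substrate demethylated by CYP2D6 with NADPH regeneration; % is set by controls: 0 for no effect and ±100 for the full control effect.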 Note: nearly all actives have a fitted effect of over 60% in size. Note: potency is the fitted concentration of half-maximal effect. The procedure, abridged:
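Human CYP2D6 (5 nM) with 30 uM Luciferin-ME EGE (at Km) in 100 mM KPO4, compound preincubated 10 min, then NADPH regeneration system for 60 min at room temperature. Luciferin read by luminescence; normalized to 1.43 uM quinidine.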

In test [4] the target is Cytochrome P450 2C19 (Homo sapiens) (UniProt P33261). Put plainly: qHTS Assay for Inhibitors and Substrates of Cytochrome P450 2C19 (AID 899). Note: nearly all actives have a fitted effect of over 60% in size. Note: potency is the fitted concentration of half-maximal effect. The procedure, abridged: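 Luminescence readout of luciferin formed from 10uM Luciferin-H EGE (KM level) by 5 nM CYP2C19 in 50mM KPO4. 60 min NADPH-driven reaction at 37C after 10 min compound preincubation; data scaled to 57uM ketoconazole inhibition.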
Sequence of Cytochrome P450 2C19 (Homo sapiens) (P33261 whole entry, looked up): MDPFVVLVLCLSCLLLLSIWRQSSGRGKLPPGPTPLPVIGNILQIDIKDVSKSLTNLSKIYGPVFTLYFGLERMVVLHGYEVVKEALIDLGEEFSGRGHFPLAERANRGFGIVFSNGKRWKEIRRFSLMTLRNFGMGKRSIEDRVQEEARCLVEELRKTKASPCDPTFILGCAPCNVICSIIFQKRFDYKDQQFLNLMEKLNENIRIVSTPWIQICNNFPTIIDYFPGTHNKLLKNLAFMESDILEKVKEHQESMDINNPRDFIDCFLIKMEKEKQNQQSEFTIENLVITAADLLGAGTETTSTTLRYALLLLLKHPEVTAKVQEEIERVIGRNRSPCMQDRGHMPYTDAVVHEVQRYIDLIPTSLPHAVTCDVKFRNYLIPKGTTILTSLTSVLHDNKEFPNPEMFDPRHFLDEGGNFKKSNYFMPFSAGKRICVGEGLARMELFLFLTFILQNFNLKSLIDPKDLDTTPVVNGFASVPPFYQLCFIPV

A short description of test [5]: Confirmation and Secondary Assay for Modulators of Hemoglobin Beta Chain Splicing at IVS2 705 locus (AID 930).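 Note: HeLa cells stably expressing the EGFP-705 splicing reporter; GFP fluorescence per well restored by corrected splicing of the IVS2-705 intron in EGFP; series mostly up to about 46 µM; % of control where 0% means no effect.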 Summed up: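 Fluorescence gain (488 nm laser, 500-520 nm PMT) reflects restored correct splicing of a mutant IVS2-705 intron inside EGFP in stably transfected HeLa cells after 2-day compound treatment.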
Test [6] can be described thus: Confirmation and Secondary Assay for Modulators of Hemoglobin Beta Chain Splicing at IVS2 654 locus (AID 910).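 Note: HeLa cells stably carrying EGFP split by mutant beta-globin IVS2-654 intron; per-well total GFP intensity by laser scanning cytometry after 2-day treatment; % of control where 0% means no effect.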 Summed up: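 Readout: per-well total peak green fluorescence (488 nm ex, 500–520 nm em) from objects 5–250 µm, reflecting correct splicing of an EGFP-654 reporter. Compounds were applied for 2 days at 37 °C to overnight-plated HeLa EGFP-654 cells; controls were DMSO and 500 nM IVS2-654 PNA.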

Test [7] can be described thus: qHTS Assay for Identification of Small Molecule Agonists for Hypoxia Response Element Signaling Pathway (AID 914; active = well fitted activation curve with a large enough effect in the signal ratio, with a control signal flat, not every such curve was filed as active; the % refers to the signal ratio; note: % of control where 0% means no effect). As to conditions: ME-180 (cervical carcinoma) HRE-bla reporter, beta-lactamase ratio, CoCl2, 17 h; hits give high values. Summed up: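 A beta-lactamase reporter under hypoxia response element control in ME-180 cells served as the system. Compound titrations plus EC50 CoCl2 ran 17 h at 37 degrees Celsius; AC50 values were fitted from %Activity.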

Where “and” joins values, the source holds several entries; their conditions need not be identical. Equal values may be shown once. Unmarked numbers belong to inactive results. Results filed as inconclusive are left out. Calls of active or inactive are those of the source. Unless noted, calls come from the whole dose curve; as a rule, active = well fitted curve in the direction sought with a large enough effect; inconclusive = small, poorly fitted or top-dose-only effect, or another doubt; inactive = no such curve, though single readings can be large; an effect the other way counts as inactive or inconclusive.

Sequence of Cytochrome P450 3A4 (Homo sapiens) (P08684 whole entry, looked up): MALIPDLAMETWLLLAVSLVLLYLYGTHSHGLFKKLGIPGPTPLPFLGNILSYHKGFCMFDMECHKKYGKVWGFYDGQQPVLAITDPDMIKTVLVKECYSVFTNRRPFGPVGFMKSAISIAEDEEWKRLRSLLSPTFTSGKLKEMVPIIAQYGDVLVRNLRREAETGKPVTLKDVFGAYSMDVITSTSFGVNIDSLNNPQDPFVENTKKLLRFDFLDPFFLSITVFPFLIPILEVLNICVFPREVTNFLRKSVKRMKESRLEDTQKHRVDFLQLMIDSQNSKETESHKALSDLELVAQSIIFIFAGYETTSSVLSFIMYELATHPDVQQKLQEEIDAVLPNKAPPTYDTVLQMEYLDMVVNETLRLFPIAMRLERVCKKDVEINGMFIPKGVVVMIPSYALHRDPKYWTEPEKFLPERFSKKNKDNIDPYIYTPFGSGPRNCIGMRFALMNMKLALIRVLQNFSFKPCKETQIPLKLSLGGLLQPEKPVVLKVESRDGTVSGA
Sequence of Cytochrome P450 2D6 (Homo sapiens) (P10635 whole entry, looked up): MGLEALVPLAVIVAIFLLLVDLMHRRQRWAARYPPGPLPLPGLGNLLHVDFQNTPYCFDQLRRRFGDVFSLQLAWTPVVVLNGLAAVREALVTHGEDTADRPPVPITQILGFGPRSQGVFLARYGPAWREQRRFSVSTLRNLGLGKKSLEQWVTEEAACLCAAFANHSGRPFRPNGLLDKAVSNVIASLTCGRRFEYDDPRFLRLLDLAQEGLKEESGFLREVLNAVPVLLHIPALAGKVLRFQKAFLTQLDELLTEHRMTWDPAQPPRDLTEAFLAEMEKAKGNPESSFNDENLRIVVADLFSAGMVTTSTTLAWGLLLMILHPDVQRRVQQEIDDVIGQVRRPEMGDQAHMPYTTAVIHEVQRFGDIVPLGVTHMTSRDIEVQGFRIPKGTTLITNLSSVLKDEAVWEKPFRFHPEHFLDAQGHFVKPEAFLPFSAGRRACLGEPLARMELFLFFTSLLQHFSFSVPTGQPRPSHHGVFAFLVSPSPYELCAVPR

Take `COC(=O)NC(c1cccc(C)c1)[C@]1(C(C)=O)CCOC1=O` (stereo partly drawn): the Potency in test [1] is 0.0316 µM (active); in test [4], 0.0398 µM (active). Moreover, the activity change, positive = activation in test [2] is -88.5% [at 11.4 µM]. Also, the Potency result in test [3] is “inactive”.
Taken in the same sequence, the figures for `COCC#Cc1ccc(C2C(C)CCC3C(=O)N4C(CCC(C)C4c4ccc(C#CCOC)cc4)C(=O)N32)cc1` (stereo not drawn) were 1.26 µM (active), “inactive”, -65.6% [at 11.4 µM] and “inactive”.
For the molecule `COC(=O)N1[C@H](Cc2ccccc2)C=C[C@]1(C)C(=O)NCc1ccc(N(C)C)cc1`, the Potency in test [1] is 0.794 µM (active). Moreover, the Potency result in test [2] is “inactive”.
Take `CCOC(=O)OCC1OC(CCc2ccccc2)CCC1Oc1ccc(OC)cc1` (stereo not drawn): the Potency in test [1] was 3.98 µM (active). Further, the activity change, positive = activation in test [2] is -68.7% [at 11.4 µM]. The Potency result in test [3] is “inactive”.
For the molecule `C=CCOC(=O)C(C(C)=O)C(NC(=O)OC)c1cccc(F)c1` (stereo not drawn), the values for the Potency in test [1] and in test [4] were 0.0794 µM (active) and 0.1 µM (active), respectively. Besides, the activity change, positive = activation in test [2] is -72.4% [at 11.4 µM]. Besides, in test [3], the Potency result was “inactive”.
The corresponding values for `C/C(CCC(=O)OC[C@@H]1O[C@H](C#Cc2ccccc2)C=C[C@@H]1Oc1ccc(C)cc1)=N/O[C@@H](C)CN1CCCc2nc(C)c(C)cc21` are 3.98 µM (active), 3.16 µM (active), -95.5% [at 11.4 µM] and 3.16 µM (active).
Regarding `COc1cccc([C@@H]2Oc3ccc(OC)cc3/C(=N/O[C@@H](C)CN3CCCc4nc(C)c(C)cc43)[C@@H]2O)c1`, the Potency in test [1] was 3.16 µM (active); in test [3], 3.98 µM (active). Further, the activity change, positive = activation in test [2] is -92.2% [at 11.4 µM].
Consider `CO/N=C(/C)CCC(=O)OC[C@@H]1O[C@H](C#Cc2ccccc2)C=C[C@@H]1Oc1ccc(C)cc1`, for which the Potency in test [1] and in test [4] was 3.98 µM (active) each time. The activity change, positive = activation in test [2] was -90.5% [at 11.4 µM]. Also, the Potency result in test [3] is “inactive”.
On to `COc1c(-c2coc3cc4c(cc3c2=O)CC(OC(C)=O)C(C)(C)O4)ccc2c1C=CC(C)(C)O2` (stereo not drawn), for which, in test [1], the Potency result was “inactive”. The Potency in test [2] was 5.01 µM (active). Moreover, the call in test [5] was inactive.
For `CNC(=O)Oc1ccc2c(c1)[C@@]1(C)CCN(C)C1N2C` (stereo partly drawn), in test [1], the Potency result was “inactive”. For the same molecule, the outcome in test [6] and in test [5] was inactive.
Take `O=C(/C=C\c1ccc2c(c1)OCO2)c1ccc(F)cc1`: the results for the Potency in test [1] and in test [3] were 3.16 µM (active) and 2 µM (active), respectively.
On to `C=CCCCCCCCCCCCC(O)CC(O)COC(C)=O` (stereo not drawn) (tested in a mixture with another compound), for which the Potency entry in test [1] was “inactive”. For the same molecule, the molecule was classed as inactive in test [6].
For the molecule `CCc1cc2c(nc1CC)CCN(CC/C(C)=N/O[C@@H](C)c1cn([C@H](CO)Cc3ccccc3)nn1)C2`, the Potency in test [1] was 3.16 µM (active) and 3.98 µM (active). Moreover, the activity change, positive = activation in test [2] is -78.5% [at 11.4 µM] and -65.5% [at 11.4 µM]. Besides, the activation in test [7] is -4.74%.
For `CC(=O)OCC1OC(C#Cc2ccc(C(C)(C)C)cc2)C=CC1OC(C)=O` (stereo not drawn), in test [1], the activity change, negative = inhibition was -26.6% [at 11.4 µM]. The Potency result in test [3] and in test [4] was “inactive” throughout.
`CC(C)CN1CCc2nc(-c3ccccc3)c3c(c2CC1)COC(C)C3` (stereo not drawn): the activity change, negative = inhibition in test [1] is -18.5% [at 11.4 µM]. Further, the Potency result in test [3] and in test [4] was “inactive” each time.
On to `CCOP(=O)(CC(C(C)=O)C(O)c1ccccc1)OCC` (stereo not drawn), for which the activity change, negative = inhibition in test [1] is -15.8% [at 11.4 µM]. Moreover, in test [4], the Potency result was “inactive”.
Consider `CC(=O)c1ccc(C2C=CC(O)C(CO)O2)cc1` (stereo not drawn), for which, in test [1], the activity change, negative = inhibition is -3.24% [at 11.4 µM]. For the same molecule, the Potency entry in test [3] and in test [4] was “inactive” each time.
As for `C=CC[C@@H]1C=C[C@H](O/N=C(\C)CCN2CCCCc3nc(C)c(C)cc32)[C@H](CO)O1`, the Potency in test [1] and in test [3] was 3.98 µM (active) in each case.
For the molecule `COc1ccc(/C=C/N(CCc2ccc(OC)c(OC)c2)C(C)=O)cc1`, the results for the Potency in test [1] and in test [4] were 2 µM (active) and 0.794 µM (active), respectively. Also, the Potency result in test [3] was “inactive”.
As for `C[C@]12CCC3c4ccc(O)cc4CCC3C1CCC2OC(=O)CCC1CCCC1` (stereo partly drawn), in test [1], the Potency entry is “inactive”. The molecule was called inactive in test [6] and in test [5].
For `Nc1nc2c(ncn2C2OC(COC(=O)c3ccccc3)C(OC(=O)c3ccccc3)C2OC(=O)c2ccccc2)c(=O)[nH]1` (stereo not drawn), the Potency in test [1] was 3.98 µM (active). In addition, in test [2], the Potency result was “inactive”. Besides, in test [5], the outcome was inactive.
